This note sets out measurements from PubChem BioAssay AID1527 (The Scripps Research Institute Molecular Screening Center, 2009).

Among all 290,000 compounds or so, about 2,600 (0.9%) were called active.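 The calls were made as follows: active = inhibition above the mean of all tested compounds plus 3 SD, cutoff set per screening run (cut at about 7.5% in these data); inactive = the rest.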 What follows is part of a selection rich in actives, with near analogues and random picks from the rest.

The experiment has as its system VIM-2 metallo-beta-lactamase (Pseudomonas aeruginosa). Kind of experiment: VIM-2 metallo-beta-lactamase inhibitors, primary screen, biochemical, epi-absorbance readout, Pseudomonas aeruginosa enzyme (AID 1527).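 Also: red hydrolysis product quenches plate fluorescence so inhibitors raise well fluorescence; 0% = enzyme with DMSO and 100% = DMSO without enzyme.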 To be noted: purified VIM-2, nitrocefin hydrolysis, epi-absorbance fluorescence; at 5.6 µM; stronger effect = higher value.
On to `Clc1ccc(CN2CCCCCC2)cc1Cl`, for which the inhibition was -2.14% (inactive). On to `COC(=O)c1c(NC(=O)c2ccc(S(=O)(=O)N3CCOCC3)cc2)sc2c1CCN(C(C)C)C2`, for which the inhibition was 60.3% (active).

Consider `Cc1ccc2cc(/C=N/Nc3ccc(C(=O)O)cc3)c(Cl)nc2c1`, for which the inhibition is 1.26% (inactive).

Consider `CCn1cc(C(=O)NCCO)c(=O)c2cc(F)c(N3CCN(C)CC3)cc21`, for which the inhibition is 1.17% (inactive). The result for `O=C(N/N=C/c1cccnc1)c1ccc(NC(=O)c2ccc(F)cc2)cc1` reads -0.77% (inactive). For the compound `O=C(COc1ccccc1[N+](=O)[O-])NC1CC1`, the inhibition is -2.67% (inactive). The result for `CCC(=O)N1c2ccc(S(=O)(=O)NCc3ccco3)cc2CC1C` (stereo not given) reads -0.12% (inactive); that for `COc1cc(/C=N/Nc2nn3cnnc3c3ccccc23)cc(OC)c1OC`, 25.2% (active). Then `COc1cc(NS(=O)(=O)c2ccc(NC(=O)c3ccc([N+](=O)[O-])cc3)cc2)ncn1`, with -1.86% (inactive); and `Cn1c(=O)c(Sc2ccc(Cl)cc2)c(O)c2ccccc21`, with -2.02% (inactive).

For `CN(C)C(=O)c1coc2nc3ccccc3nc12`, the inhibition is -2.21% (inactive).

As for `Cc1cc(NCc2ccco2)n2c(nc3ccccc32)c1C#N`, the inhibition is 23.1% (active). Then `N#Cc1cc([N+](=O)[O-])ccc1NCC1CCCO1` (stereo not given), with -4.39% (inactive); and `CCCCC(CC(C)O)c1n[nH]c(=S)n1-c1ccccc1` (stereo not given), with -4.22% (inactive). Turning to `COc1ccc(/C=N/N(C)C2=NS(=O)(=O)c3ccccc32)cc1OC`, the inhibition was 18.5% (active). In the case of `Cc1ccc(NC(=O)c2cccnc2C(=O)Nc2ccc(C)cc2)cc1`, the inhibition was -0.75% (inactive). Then `COc1cccc(NC(=O)C2CCCN(c3ncnc4c3nc3n4CCCCC3)C2)c1` (stereo not given), with -0.06% (inactive). Then `Cc1c(C)c2c(OCC(=O)NCCCO)cc3c(c2oc1=O)CCC(C)(C)O3`, with 1.34% (inactive); and `COC(=O)c1ccccc1N=Nc1c(C)[nH][nH]c1=O`, with 8.28% (active); and `Cc1ccc(-n2c(-c3ccc(Cl)cc3)n[nH]c2=S)cc1`, with -3.52% (inactive). For the compound `Cc1cc(C)c2c(n1)nn1c(N3CCN(c4cccc(Cl)c4)CC3)cc(C)nc21`, the inhibition is -6.43% (inactive). Then `COc1ccc(CNc2cc(C)cc(C)c2)cc1OC`, with -0.65% (inactive); and `CCOc1ccc(NC(=O)CN2CCN(CC(=O)Nc3ccc(OC)cc3)CC2)cc1`, with 0.38% (inactive). The result for `CN1C(=O)c2cccc3c(N)ccc(c23)C1=O` reads 50.1% (active).

Take `COc1ccc(Cc2nnc(NC(=O)Cc3cccs3)s2)cc1`: the inhibition is -3.71% (inactive).

One may read the inhibition as the relative decrease from the control value, in per cent.
